Results on 36 compounds are retold here after PubChem BioAssay (NCATS).

Each structure is given as a SMILES string. Results filed as inconclusive are left out. Entries that show only a call come without a potency. Activity calls are given as the source filed them. The call rests on the fitted dose curve; in most records, active means well fitted curve in the direction sought with a large enough effect; inconclusive means small, poorly fitted or top-dose-only effect, or another doubt; inactive means no such curve, though single readings can be large; an effect the other way counts as inactive or inconclusive.

The nature of the first assay: qHTS of pediatric cancer cell lines to identify multiple opportunities for drug repurposing: Primary screen for control Hh wild type fibroblast cells (AID 1347106).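 Further: a drop in luminescence marks cytotoxicity and a rise apparent proliferation; nearly all actives have a fitted effect of over 55% in size.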 The note with it: Hh wild-type fibroblast viability, CellTiter-Glo luminescence, 48 h; series mostly up to 46 µM. The method, boiled down:
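Viability after 48 h compound treatment at 37C, 500-1,000 cells/well, read as ATP luminescence with CellTiter-Glo. Primary screens used 11-point (MIPE, 0.78 nM-46 µM) or 8-point (NPC, 0.59 nM-46 µM) final concentrations; follow-up screens used 11-point dilutions.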
In general terms: In qHTS, concentration-response curves come from the screen itself.
Turning to `Cc1ncc(CO)c(C=O)c1O`, the Potency entry is “inactive”.
On the same count and under the same terms, the same measure for `CCN1CCCC(OC(=O)C(c2ccccc2)c2ccccc2)C1` (configuration not stated): “inactive”; for `O=[N+]([O-])c1cccc(S(=O)(=O)NCCNS(=O)(=O)c2cccc([N+](=O)[O-])c2)c1`: “inactive”.
Still for that read-out and setting: under `O=S(c1cc(Cl)cc(Cl)c1O)c1cc(Cl)cc(Cl)c1O` stands “inactive”.
Consider `C[C@@H](O)[C@H]1C(=O)N2C(C(=O)O)=C([C@H]3CCCO3)S[C@H]12`, for which the Potency entry was “inactive”.
On the same count and under the same terms, the same measure for `CC(C)(C)NCC(O)COc1cccc2c1C[C@H](O)[C@H](O)C2` (some centres not stated): “inactive”; for `CCN(CC)CCNC(=O)COc1ccc(OC)cc1`: “inactive”.
On the same count and under the same terms, the same measure for `CC(=O)O[C@]1(C(C)=O)CC[C@H]2[C@@H]3C=C(C)C4=CC(=O)CC[C@]4(C)[C@H]3CC[C@@]21C`: “inactive”.
The same measure, in the same setting: under `O=C1C(=O)c2ccccc2C(O)=C1C1CCC(c2ccc(Cl)cc2)CC1` (configuration not stated) stands “inactive”.
Take `CCC(CC)(CC(=O)Nc1cccc(/C=C/c2nc(C3CCC3)cs2)c1)C(=O)O`: the Potency entry was “inactive”.
On the same count and under the same terms, the same measure for `COC(=O)C(c1ccccc1Cl)N1CCc2sccc2C1` (configuration not stated): “inactive”.
Turning to `CCCc1ncc(C[n+]2ccccc2C)c(N)n1`, the Potency result is “inactive”.
On the same count and under the same terms, the same measure for `CCCCC(CC)COC(=O)c1ccc(N(C)C)cc1` (configuration not stated): “inactive”.
Regarding `COc1ccc(CCN(C)CCCN2CCc3cc(OC)c(OC)cc3CC2=O)cc1OC`, the Potency entry is “inactive”.
The same measure, in the same setting: under `Cc1ccccc1OCC(O)CO` (configuration not stated) stands “inactive”; under `N#C/C(=C1\SCC(c2ccccc2Cl)S1)n1ccnc1` (configuration not stated), “inactive”.
The same measure, in the same setting: the same measure for `O=C(O)Cc1csc(-c2ccc(Cl)cc2)n1`: “inactive”.
Still for that read-out and setting: the same measure for `N/C(=N\N=C\c1ccc(Cl)cc1)N/N=C/c1ccc(Cl)cc1`: “inactive”.
`C#C[C@]1(O)CC[C@H]2[C@@H]3CCC4=Cc5oncc5C[C@]4(C)[C@H]3CC[C@@]21C`: the Potency result was “inactive”.
Turning to `C[N+]1(CC2COC(c3ccccc3)(C3CCCCC3)O2)CCCCC1` (configuration not stated), the Potency entry was “inactive”.
In the case of `Cc1cc(C)cc(OCC2CNC(=O)O2)c1` (configuration not stated), the Potency entry is “inactive”.
On the same count and under the same terms, under `CN(C)CCC[C@@]1(c2ccc(F)cc2)OCc2cc(C#N)ccc21` stands “inactive”; under `CCOc1ccccc1C(N)=O`, “inactive”.
Same read-out and setting: under `CC(C)[C@@H]1CC[C@@H](C)CC1=O` stands “inactive”; under `CC1=C(C(=O)O)N2C(=O)[C@@H](NC(=O)[C@H](N)c3ccccc3)[C@H]2SC1`, “inactive”.
On the same count and under the same terms, the same measure for `CCCCOC(=O)CC(CC(=O)OCCCC)(OC(C)=O)C(=O)OCCCC`: “inactive”; for `NS(=O)(=O)c1ccc(Cl)c(S(N)(=O)=O)c1`: “inactive”.
For `Cc1cc2c(OCC(CNC(C)(C)C)OC(=O)c3ccccc3)cccc2[nH]1` (configuration not stated), the Potency entry was “inactive”.
The same measure, in the same setting: the same measure for `CCC(Cc1c(I)cc(I)c(N)c1I)C(=O)O` (configuration not stated): “inactive”; for `C#C[C@]1(O)CC[C@H]2[C@@H]3[C@H](C)CC4=C(CCC(=O)C4)[C@H]3CC[C@@]21C`: “inactive”; for `COc1ccc(CN(CCN(C)C)c2ncccn2)cc1`: “inactive”.
The same measure, in the same setting: under `COc1cc(C(=O)NCc2ccc(OCCN(C)C)cc2)cc(OC)c1OC` stands “inactive”; under `CC(O)Cn1cnc2c1c(=O)n(C)c(=O)n2C` (configuration not stated), “inactive”.
The same measure, in the same setting: the same measure for `Oc1ccccc1C=NCc1ccccc1`: “inactive”; for `O=C(O)P(=O)(O)O`: “inactive”; for `CC[C@H](c1ccc(O)cc1)[C@@H](CC)c1ccc(O)cc1`: “inactive”.

Another assay can be described thus: qHTS of pediatric cancer cell lines to identify multiple opportunities for drug repurposing: Primary screen for Rh30 cells (AID 1347107). Further: nearly all actives have a fitted effect of over 75% in size. The note with it: Rh30 rhabdomyosarcoma viability, CellTiter-Glo luminescence, 48 h; series mostly up to 46 µM. Put shortly: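 Cells (500-1,000/well) rested 5 h, then received compounds for 48 h; metabolically active cells were measured by CellTiter-Glo luminescence. Final concentrations spanned up to 46 µM (MIPE, 11-point) or 0.59 nM-46 µM (NPC, 8-point) in primary screens, 11-point in follow-ups.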
On to `Cc1ncc(CO)c(C=O)c1O`, for which the Potency entry was “inactive”.
The same measure, in the same setting: under `CCN1CCCC(OC(=O)C(c2ccccc2)c2ccccc2)C1` (configuration not stated) stands “inactive”; under `O=[N+]([O-])c1cccc(S(=O)(=O)NCCNS(=O)(=O)c2cccc([N+](=O)[O-])c2)c1`, “inactive”.
The same measure, in the same setting: under `O=S(c1cc(Cl)cc(Cl)c1O)c1cc(Cl)cc(Cl)c1O` stands “inactive”.
Same read-out and setting: under `C[C@@H](O)[C@H]1C(=O)N2C(C(=O)O)=C([C@H]3CCCO3)S[C@H]12` stands “inactive”.
For the compound `CC(C)(C)NCC(O)COc1cccc2c1C[C@H](O)[C@H](O)C2` (some centres not stated), the Potency result is “inactive”.
On the same count and under the same terms, under `CCN(CC)CCNC(=O)COc1ccc(OC)cc1` stands “inactive”; under `CC(=O)O[C@]1(C(C)=O)CC[C@H]2[C@@H]3C=C(C)C4=CC(=O)CC[C@]4(C)[C@H]3CC[C@@]21C`, “inactive”.
The same measure, in the same setting: under `O=C1C(=O)c2ccccc2C(O)=C1C1CCC(c2ccc(Cl)cc2)CC1` (configuration not stated) stands “inactive”; under `CCC(CC)(CC(=O)Nc1cccc(/C=C/c2nc(C3CCC3)cs2)c1)C(=O)O`, “inactive”; under `COC(=O)C(c1ccccc1Cl)N1CCc2sccc2C1` (configuration not stated), “inactive”.
For the compound `CCCc1ncc(C[n+]2ccccc2C)c(N)n1`, the Potency entry was “inactive”.
Same read-out and setting: under `CCCCC(CC)COC(=O)c1ccc(N(C)C)cc1` (configuration not stated) stands “inactive”; under `COc1ccc(CCN(C)CCCN2CCc3cc(OC)c(OC)cc3CC2=O)cc1OC`, “inactive”.
The same measure, in the same setting: under `Cc1ccccc1OCC(O)CO` (configuration not stated) stands “inactive”; under `N#C/C(=C1\SCC(c2ccccc2Cl)S1)n1ccnc1` (configuration not stated), “inactive”; under `O=C(O)Cc1csc(-c2ccc(Cl)cc2)n1`, “inactive”.
Still for that read-out and setting: under `N/C(=N\N=C\c1ccc(Cl)cc1)N/N=C/c1ccc(Cl)cc1` stands “inactive”; under `C#C[C@]1(O)CC[C@H]2[C@@H]3CCC4=Cc5oncc5C[C@]4(C)[C@H]3CC[C@@]21C`, “inactive”.
`C[N+]1(CC2COC(c3ccccc3)(C3CCCCC3)O2)CCCCC1` (configuration not stated): the Potency entry is “inactive”.
Consider `Cc1cc(C)cc(OCC2CNC(=O)O2)c1` (configuration not stated), for which the Potency result is “inactive”.
On the same count and under the same terms, under `CN(C)CCC[C@@]1(c2ccc(F)cc2)OCc2cc(C#N)ccc21` stands “inactive”; under `CCOc1ccccc1C(N)=O`, “inactive”; under `CC(C)[C@@H]1CC[C@@H](C)CC1=O`, “inactive”.
The same measure, in the same setting: under `CC1=C(C(=O)O)N2C(=O)[C@@H](NC(=O)[C@H](N)c3ccccc3)[C@H]2SC1` stands “inactive”.
Consider `CCCCOC(=O)CC(CC(=O)OCCCC)(OC(C)=O)C(=O)OCCCC`, for which the Potency entry is “inactive”.
For the compound `NS(=O)(=O)c1ccc(Cl)c(S(N)(=O)=O)c1`, the Potency entry is “inactive”.
On the same count and under the same terms, the same measure for `Cc1cc2c(OCC(CNC(C)(C)C)OC(=O)c3ccccc3)cccc2[nH]1` (configuration not stated): “inactive”; for `CCC(Cc1c(I)cc(I)c(N)c1I)C(=O)O` (configuration not stated): “inactive”.
As for `C#C[C@]1(O)CC[C@H]2[C@@H]3[C@H](C)CC4=C(CCC(=O)C4)[C@H]3CC[C@@]21C`, the Potency entry is “inactive”.
As to `COc1ccc(CN(CCN(C)C)c2ncccn2)cc1`, the Potency result was “inactive”.
On to `COc1cc(C(=O)NCc2ccc(OCCN(C)C)cc2)cc(OC)c1OC`, for which the Potency result was “inactive”.
On the same count and under the same terms, under `CC(O)Cn1cnc2c1c(=O)n(C)c(=O)n2C` (configuration not stated) stands “inactive”; under `Oc1ccccc1C=NCc1ccccc1`, “inactive”.
For the compound `O=C(O)P(=O)(O)O`, the Potency result is “inactive”.
On to `CC[C@H](c1ccc(O)cc1)[C@@H](CC)c1ccc(O)cc1`, for which the Potency result was “inactive”.
